Out of some 1,300 compounds screened, about 850 (65%) were called active. About 1% were inconclusive and are not listed. So high a share suggests a set chosen from earlier hits. Only a sample is shown. Entries with a potency or affinity are not part of this list. Values without a mark were called inactive. No rule for the calls is given here.

The assay addresses Dual specificity tyrosine-phosphorylation-regulated kinase 1A (Rattus norvegicus) (UniProt Q63470). Nature of the assay: rat Dyrk1A kinase inhibitors, dose response, biochemical, cherry-pick, plate reader, 2124-01 (AID 588345). The following applies: Dyrk1A kinase biochemical assay; series mostly up to 12 µM; activity change, negative = inhibition: at the top concentration.
For the compound `CCOC(=O)C1=C(C)OC(N)=C(C#N)C1c1cc2c(cc1Br)OCO2` (stereo unspecified), the “activity change, negative = inhibition” value was -18%.

For `COC(=O)c1nn(-c2ccc3c(c2)OCO3)cc1O`, the “activity change, negative = inhibition” value was 3.31%.

As to `C=CCOC(=O)C1=C(C)NC(=O)NC1c1ccc(Cl)cc1` (stereo unspecified), the “activity change, negative = inhibition” value is 7.5%.

As to `C=CCc1ccc(OCCOc2ccc(/C=N/n3cnnc3)cc2OCC)c(OC)c1`, the “activity change, negative = inhibition” value is -4.21%.

In the case of `Cc1ccccc1C(=O)N1CCN(c2ccc(NC(=O)c3cccc(OC(C)C)c3)cc2)CC1`, the “activity change, negative = inhibition” value was 8.66%.

Consider `O=C(Nc1ccc(Cl)cc1)c1csc(-c2ccncc2)n1`, for which the “activity change, negative = inhibition” value was -0.305%.

`O=C(Nc1ccc(F)cc1F)c1csc(-c2ccncc2)n1`: the “activity change, negative = inhibition” value was -28.6%.

On to `c1ccc(-c2nnc3sc(Cc4cccs4)nn23)cc1`, for which the “activity change, negative = inhibition” value was -9.39%.

Regarding `COC(=O)[C@]1(CC(C)C)N[C@H](c2ccc(-c3cccc(Cl)c3)cc2)[C@@H]2C(=O)N(C)C(=O)[C@@H]21`, the “activity change, negative = inhibition” value is 7.87%.

With `Cc1cccc(CNc2ncnc3ccc(-c4ccoc4)cc23)c1`, the “activity change, negative = inhibition” value was 15.7%.

`CN(C)/C=C1/Oc2c(ccc3ccccc23)C1=O`: the “activity change, negative = inhibition” value was 1.24%.

Regarding `COc1cc(-c2cn(S(=O)(=O)c3cccc4nsnc34)nc2N)cc(OC)c1OC`, the “activity change, negative = inhibition” value is -9.11%.

Take `CCn1c2ccccc2c2cc(/C=N/O)ccc21`: the “activity change, negative = inhibition” value is -50%.

With `Cc1ccccc1NC(=O)CSc1[nH]c(=O)cc(C)c1C#N`, the “activity change, negative = inhibition” value is -5.2%.

Regarding `CCN1CCN(Cc2ccc(NC(=O)c3ccc(C)c(NC(=O)c4csc(-c5ccncc5)n4)c3)cc2C(F)(F)F)CC1`, the “activity change, negative = inhibition” value was -1.6%.

Take `Cn1c(-c2ccccc2)c(C=O)c2ccccc21`: the “activity change, negative = inhibition” value was 7.44%.

Consider `Cc1ccc(S(=O)(=O)/N=C2\C=C(Nc3cccc(C(=O)O)c3)C(=O)c3ccccc32)c(C)c1`, for which the “activity change, negative = inhibition” value was -54.7%.

Regarding `Cc1ccccc1NC(=O)C1CCCN1S(=O)(=O)c1ccc2c(c1)n(C)c(=O)c(=O)n2C` (stereo unspecified), the “activity change, negative = inhibition” value was -5.91%.

In the case of `CCOC(=O)C[C@H]1c2cc(C(F)(F)F)ccc2S(=O)(=O)N1C(C)C`, the “activity change, negative = inhibition” value was 11%.

As to `COc1ccc(-c2nn(-c3ccccc3)cc2CO)cc1`, the “activity change, negative = inhibition” value was 0.31%.

Take `Cc1nc2c(c3c1[nH]c1ccccc13)C(=O)CC(C)(C)C2`: the “activity change, negative = inhibition” value is -41.5%.

Consider `CN(C)S(=O)(=O)c1ccc(Cl)c(C(=O)Nc2cccc3ncccc23)c1`, for which the “activity change, negative = inhibition” value is 3.66%.

Consider `OCC[C@@H]1C[C@H](O)[C@@H](O)[C@@]2(CCc3ccccc3CO2)O1`, for which the “activity change, negative = inhibition” value is 2.35%.

For the compound `COC(=O)c1cc(NC(=O)Nc2cccc(Cl)c2)ccc1Cl`, the “activity change, negative = inhibition” value is 8.6%.

Turning to `CC(=O)c1cccc(NC(=O)Nc2cccs2)c1`, the “activity change, negative = inhibition” value was -6.65%.

Take `COc1ccc(S(=O)(=O)N(C)C[C@H]2Oc3ccc(NS(=O)(=O)c4cccs4)cc3CC(=O)N([C@H](C)CO)C[C@H]2C)cc1`: the “activity change, negative = inhibition” value is 6.05%.

For `CCOc1ccc(C2CC(c3cccc(OC)c3)Nc3nc(N)nn32)cc1` (stereo unspecified), the “activity change, negative = inhibition” value is 2.82%.

Regarding `N#C/C(=C\c1ccc(O)c(O)c1)C(=O)NCCc1ccccc1`, the “activity change, negative = inhibition” value was -29.2%.

Regarding `COc1cccc(C(=O)c2sc(NC(C)C)nc2N)c1`, the “activity change, negative = inhibition” value is 5.66%.

For the compound `O=C1CC(c2ccc(S(=O)(=O)NC3CC3)cc2)CN1` (stereo unspecified), the “activity change, negative = inhibition” value was 2.56%.

`CNC(=O)c1cc2c(s1)-c1ccccc1CC2`: the “activity change, negative = inhibition” value is -14.8%.

Regarding `Cn1c2ccccc2c2cc(/C=N/NC(=O)c3cc(O)ccc3O)ccc21`, the “activity change, negative = inhibition” value is -0.468%.

Regarding `Cc1ccnc(NC(=O)c2cccc(S(=O)(=O)N3CCN(c4ccccc4)CC3)c2)c1`, the “activity change, negative = inhibition” value is 6.18%.

As for `COc1ccc(-n2c(Cn3c(=O)sc4ccccc43)nnc2SCC(=O)N2CCOCC2)cc1`, the “activity change, negative = inhibition” value is -5.17%.

In the case of `c1ccc(-c2csc3nnc(SCc4ccc5c(c4)OCO5)n23)cc1`, the “activity change, negative = inhibition” value was 14.3%.

In the case of `COc1ccc2c(c1)C(=NN)c1cc(OC)ccc1-2`, the “activity change, negative = inhibition” value is 4.46%.

For the compound `CC(C)NC(=O)Nc1cccc2c1O[C@H](CN(C)C(=O)NC1CCCCC1)[C@H](C)CN([C@H](C)CO)C2=O`, the “activity change, negative = inhibition” value was -2.59%.

As for `CC(C)C[C@H]1COCCS(=O)(=O)N1Cc1cccc(Cl)c1`, the “activity change, negative = inhibition” value is 14.4%.

In the case of `CC(=O)C1C(c2ccc(Cl)cc2)NC(=O)NC1(O)C(F)(F)F` (stereo unspecified), the “activity change, negative = inhibition” value was -2.34%.

Regarding `Cn1c(C(=O)N2CCCC2)cc2c(=O)n(C)c3ccccc3c21`, the “activity change, negative = inhibition” value was -14%.

Regarding `Fc1ccc(-c2nnc3sc(C4COc5ccccc5O4)nn23)cc1` (stereo unspecified), the “activity change, negative = inhibition” value was 10.9%.

For `NC(=O)c1cc2ccccc2oc1=NCc1ccccc1`, the “activity change, negative = inhibition” value was 5.63%.

On to `Nc1c(C(=O)NCc2ccccc2)nnn1Cc1ccccc1`, for which the “activity change, negative = inhibition” value is -6.06%.

As to `S=c1[nH]cc(-c2ccc(Cl)cc2)n1Cc1ccccc1`, the “activity change, negative = inhibition” value was -12.1%.

In the case of `C=C(C)Cn1c(N2CCN(CC)CC2)nc2c1c(=O)[nH]c(=O)n2C`, the “activity change, negative = inhibition” value was 9.32%.

Consider `COCCCn1c(SCC(=O)NC2CCCCC2)nnc1-c1ccncc1`, for which the “activity change, negative = inhibition” value is -4.11%.

On to `Nc1nc(N)nc(-c2ccc(Cl)c(Cl)c2)n1`, for which the “activity change, negative = inhibition” value was -34.5%.

Take `CCNc1nc(N)nc(-c2cc(Cl)ccc2O)n1`: the “activity change, negative = inhibition” value is -0.458%.

Regarding `Cc1cccc(NC(=O)c2cnc3sccn3c2=O)n1`, the “activity change, negative = inhibition” value was 5.97%.

As for `O=C(Nc1ccc(Cl)c(Cl)c1)OCc1cnc(Cl)s1`, the “activity change, negative = inhibition” value is -3.39%.

For the compound `Cc1cc(O)c2c(c1)C(=O)c1cc(O)cc(O)c1C2=O`, the “activity change, negative = inhibition” value is -40.8%.

As to `CC1CCN(c2ncnc3nc[nH]c23)CC1`, the “activity change, negative = inhibition” value is -3.53%.

As for `O=C(c1cccc2c1-c1ccccc1/C2=N/O)N1CCCCC1`, the “activity change, negative = inhibition” value is 5.52%.

For `NC(=O)N/N=C1\c2ccccc2-c2c(C(N)=O)cccc21`, the “activity change, negative = inhibition” value is 13.6%.

For `CCOC(=O)c1cnc2ccc(C)cc2c1Nc1ccc(N2CCOCC2)cc1`, the “activity change, negative = inhibition” value is -8%.

Consider `N#Cc1c(=O)c2nc(NCCCO)ncc2n2c(=O)c3ccccc3[nH]c12`, for which the “activity change, negative = inhibition” value is 3.42%.

With `O=C(NNC1=C(C(=O)C(F)(F)F)CCC1)c1ccccc1O`, the “activity change, negative = inhibition” value was 19.1%.

In the case of `c1csc(CNc2ncnc3ccc(-c4ccoc4)cc23)c1`, the “activity change, negative = inhibition” value is 4.22%.

In the case of `CC(Nc1nc(-c2cccnc2)nc2ccccc12)c1ccc(F)cc1` (stereo unspecified), the “activity change, negative = inhibition” value was -33.2%.

Take `N#CCSc1nc(Nc2ccc3c(c2)OCO3)c2ccccc2n1`: the “activity change, negative = inhibition” value was -33.6%.

With `c1cncc(-c2nc(NCc3ccco3)c3ccccc3n2)c1`, the “activity change, negative = inhibition” value is -22.1%.

In the case of `Cc1nnc2c3ccccc3c(-c3cccs3)nn12`, the “activity change, negative = inhibition” value was 4.82%.

Turning to `CCCn1c2ccccc2c2cn[nH]c(=O)c21`, the “activity change, negative = inhibition” value was 4.44%.

As to `CCN(CC)CCCNC(=O)c1cc2c(=O)n(C)c3ccccc3c2n1C`, the “activity change, negative = inhibition” value was -19.7%.

Regarding `O=C(NCCc1ccccc1)C1CCN(S(=O)(=O)c2ccc(Br)s2)CC1`, the “activity change, negative = inhibition” value is 2.48%.

For the compound `N#Cc1nc(-c2ccccc2Cl)oc1NCC1CCCO1` (stereo unspecified), the “activity change, negative = inhibition” value was -2%.

On to `COc1ccc(C(=O)N2CCN(c3c(C)cccc3C)CC2)cc1OC`, for which the “activity change, negative = inhibition” value is 11.9%.

As to `C=CCNC(=S)Nc1ccc2cn[nH]c2c1`, the “activity change, negative = inhibition” value is -33.4%.

Take `Cc1ccc(CCNC(=O)C2CCN(S(=O)(=O)c3cccc4nonc34)CC2)cc1`: the “activity change, negative = inhibition” value is 4.41%.

For `CCN(CC)c1ccc(NC(=O)CCc2nnc3ccc(N4CCCCC4)nn23)c(C)c1`, the “activity change, negative = inhibition” value is 9.53%.

For `NS(=O)(=O)c1ccc(-c2ccc(/C=C3\SC(=O)NC3=O)o2)cc1`, the “activity change, negative = inhibition” value was 6.26%.

Values taken from PubChem BioAssay AID588345 (Broad Institute, 2011).
